Calls of active or inactive are those of the source.
Molecular target: NADPH oxidase 2 (Homo sapiens) (UniProt P04839)
Assay: NOX2-dependent H2O2 signal modulators, primary screen, NOX inhibitor project, cell-based, HEK293-NOX2, PMA-stimulated, Amplex Red fluorescence (AID 1159); note: test concentration not given here
Conditions: 45 min, higher = more signal, called active from +8 up or from −8 down

NADPH oxidase 2 (Homo sapiens), sequence (P04839 whole entry, looked up): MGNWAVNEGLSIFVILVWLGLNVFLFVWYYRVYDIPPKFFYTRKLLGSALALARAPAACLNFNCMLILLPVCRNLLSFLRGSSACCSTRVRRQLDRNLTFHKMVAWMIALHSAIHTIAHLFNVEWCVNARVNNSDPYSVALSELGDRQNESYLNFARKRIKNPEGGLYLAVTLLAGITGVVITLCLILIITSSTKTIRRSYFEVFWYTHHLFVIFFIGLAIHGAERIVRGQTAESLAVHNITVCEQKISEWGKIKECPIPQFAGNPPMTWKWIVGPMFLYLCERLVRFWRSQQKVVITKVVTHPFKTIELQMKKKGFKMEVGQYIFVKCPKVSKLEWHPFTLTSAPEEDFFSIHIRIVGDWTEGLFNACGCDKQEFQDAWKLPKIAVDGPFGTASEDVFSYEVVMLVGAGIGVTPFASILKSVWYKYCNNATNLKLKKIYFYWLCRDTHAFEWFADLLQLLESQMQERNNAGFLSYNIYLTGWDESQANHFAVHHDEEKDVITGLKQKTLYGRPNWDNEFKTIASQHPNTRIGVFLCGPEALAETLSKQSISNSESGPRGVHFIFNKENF

z-score, inactive:
COC(=O)[C@H](C)NC(=O)CCC1CC(OC(=O)NCCc2ccc(F)cc2)CC2(CCCC(COC(=O)NCCC(C)C)O2)O1 (stereo not given in full) 0.341
CC(=O)Nc1ccc([C@@H]2N[C@H](C(=O)O)CC[C@H]2C)cc1 -0.121
COc1ccc(O[C@H]2C=C[C@@H](c3ccccc3)O[C@@H]2CON=C(C)C)cc1 -0.254
CO[C@H]1COC(=O)[C@@H](Cc2ccccc2)NC(=O)[C@@H](C)COC(=O)CCC[C@@H]1C -0.785
CCOC(=O)NN=C1C[C@@H](O)[C@@H](O)[C@@H]2[C@@H]3C(=O)N([C@@H](C)c4ccccc4)C(=O)[C@@H]3CC[C@H]12 1.35
CO[C@H]1COC(=O)CCC[C@@H](C)[C@H](OC)COC(=O)[C@@H]2CCCN2C(=O)CC=C[C@@H]1C -0.336
COc1cccc([C@H]2Oc3ccc(OC)cc3C(=NOC(C)CN3CCCCc4nc(C)c(C)cc43)[C@@H]2O)c1 (stereo not given in full) -2.44
O=C1[C@H]2[C@H]3[C@H](O)[C@H](O)CC(=NOC[C@@H](O)COCc4ccco4)[C@H]3CC[C@H]2C(=O)N1Cc1ccccc1 -0.0116
COc1cccc([C@H]2Oc3ccc(OC)cc3C(=NOC[C@@H](O)[C@H]3O[C@@H]4OC(C)(C)O[C@@H]4[C@H]3O)[C@@H]2O)c1 -0.895
Cn1c(=O)n2n(c1=O)[C@H]1[C@H](O)[C@@H]3O[C@@H]3C(=NOCc3ccccc3)[C@H]1CC2 0.265

— PubChem BioAssay
